HT1080NT lethal = kills 2HG-producing HT-1080-NT fibrosarcoma cells | 1.6% of 360,000 active | Potency, µM (highest dose often 46.1 µM), without a hit: at the top dose activity, negative = less viability, hits mostly cytotoxic | HT-1080-NT fibrosarcoma viability, CellTiter-Glo ATP luminescence, 48 h;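 note: NT is the 2HG producing partner of a matched IDH1 knockdown line; potency is the fitted concentration of half-maximal effect; 0% = DMSO-treated cells and -100% = media-only wells without cells; nearly all actives have a fitted effect of over 55% in size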
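Viability by CellTiter-Glo luminescence after 48 h compound exposure at 37C of HT-1080-NT cells (750/well, RPMI, 5% FBS). % activity scaled between DMSO wells and medium-only wells, then curve-fitted and categorized by curve class.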
DT40 TDP1 no CPT = qHTS for Inhibitors of human tyrosyl-DNA phosphodiesterase 1 (TDP1): qHTS in cells in absence of CPT. DT40 Tdp1-/- hTDP1 cells, no CPT, ATP luminescence, 48 h. Potency, µM (doses to about 46.2 µM), for inactives: at the top dose activity change, negative = growth inhibition, most hits filed as inhibitors. 15% of 420,000 active. AID 686978, 2013; note: potency is the fitted concentration of half-maximal effect; nearly all actives have a fitted effect of over 55% in size
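Luminescent ATP content (CellTiter-Glo) served as the growth readout. Knockout chicken DT40 cells expressing human TDP1 were exposed to compounds without camptothecin for a minimum 48 hr at 37 °C.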
HT1080 IDH1KD tx = toxicity to HT-1080 IDH1 knockdown cells (counter line); HT-1080 IDH1 knockdown viability, ATP luminescence, 48 h; Potency, µM (titrated, usually from 46.1 µM), inactives show at the top dose activity, negative = toxicity, usual class: cytotoxic; 2% of 360,000 active;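 note: potency is the fitted concentration of half-maximal effect; 0% = DMSO wells and -100% = cell-free medium wells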
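IDH1KD HT-1080 cells, 750/well, RPMI + 5% FBS; compound pinned after 2 h settling; 48 h, 37 °C; CellTiter-Glo luminescence; % activity normalised to DMSO and no-cell wells; curves fitted, classed by r2 and efficacy.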
TDP1 cell CPT = growth inhibition of DT40 Tdp1-/-;hTDP1 cells with camptothecin (screen for TDP1 inhibitors). AID 686979. 12% of 420,000 active. Potency, µM (top dose mostly 46.2 µM), without a hit: at the highest dose activity change, negative = growth inhibition, hits mostly inhibitors. chicken DT40 Tdp1-/-;hTDP1 cells + 20 nM CPT, ATP luminescence, 48 h; note: potency is the fitted concentration of half-maximal effect; nearly all actives have a fitted effect of over 55% in size
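Cell growth measured by CellTiter-Glo luminescence after a minimum 48 h, 37 C compound exposure with 20 nM CPT in Tdp1-knockout DT40 cells stably expressing hTDP1, seeded 400/well; qHTS titration format.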
IL1B secr inh = blocks inflammasome-driven IL-1 beta release. THP-1 LPS/ATP IL-1B secretion, AlphaLISA, 16 h; active compounds read low. activity change, % at 57.5 µM. 4.7% of 360,000 active. AID 743279; in the data active = activity change below about -50%; inconclusive = mostly about -30% to -49%
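Secreted IL-1B measured by AlphaLISA bead assay after 16 h compound exposure of THP-1 cells; compounds (final up to 57.5 uM) added 1 h before LPS (250 ng/mL) and ATP (1.25 mM) stimulation; lower signal means less secretion.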
Numbers without * were called inactive; ? = inconclusive; · = no result shown; [ ] = dose if it differs, or a comment. Most compounds without a hit are left out; they make up all but 19% or so of the library. Unless noted, calls come from the whole dose curve; as a rule, active = well fitted curve in the direction sought with a large enough effect; inconclusive = small, poorly fitted or top-dose-only effect, or another doubt; inactive = no such curve, though single readings can be large; an effect the other way counts as inactive or inconclusive. Unless noted, % is set by controls: 0 for no effect and ±100 for the full control effect.

SMILES	HT1080NT lethal	DT40 TDP1 no CPT	HT1080 IDH1KD tx	TDP1 cell CPT	IL1B secr inh
COc1cccc(CNC(=O)C(C)n2ccc3cc(S(=O)(=O)N4CCCCCC4)ccc32)c1 (stereo not given)	-6%	15µM*	-3%	5.2µM*	-27
O=C(COC(=O)/C=C/c1ccc(Br)o1)NCCCN1CCCC1=O	6%	-3%	7%	4%	8
COc1cccc(CN(C(=O)c2ccccc2Cl)C2CCS(=O)(=O)C2)c1 (stereo not given)	-1%	1%	-1%	-9%	24
COC(=O)Nc1ccc2ccc3c(NC(=O)OC)ccc4ccc1c2c43	-16%	?	-27%	?	0
CCOC(=O)C1(C)CCCCCN1C(=O)c1ccc(OC)c(C(F)(F)F)c1 (stereo not given)	5%	10µM*	0%	23µM*	-6
Cn1c(=O)cc(SCC(=O)N2CCN(C3CCCCC3)CC2)c2ccccc21	2%	?	-6%	?	-60*
N#Cc1c(N)nc(SCc2ccccc2)c(C#N)c1-c1ccco1	?	?	8%[9.24 µM]	?	-73*
COC(=O)N/N=C/c1sc(N2CCCCC2)nc1-c1cccs1	-17%	6%	-14%	1%	-13
Cc1ccc2nc(-c3ccc(Cl)cc3)cc(C(=O)OCC(=O)c3ccccc3)c2c1	·	21µM*	·	?	·
CC1NC(=O)c2cc3ccccc3cc2-n2c1nc1ccc(F)cc1c2=O (stereo not given)	4%	-6%	2%	18%	2
O=C(c1ccc(Cl)cc1)N(Cc1ccco1)C1CCS(=O)(=O)C1 (stereo not given)	8%	-6%	-2%	3%	2
O=C(CNS(=O)(=O)c1cccc(F)c1)OCC(=O)N1CCCC1=O	5%	14%	11%	-14%	2
N#C/C(=C/c1ccc(F)cc1)C(N)=S	18%	-27%	8%	-13%	37
Cc1cc(N2CCC(C)CC2)nc(-c2ccccc2O)n1	-2%	-16%	-1%	-25%	3
CCOc1ccc(Nc2ncnc3c2cnn3Cc2ccccc2)cc1	?	-26%	?	?	-15
CN(C)CCCN(C(=O)COc1ccccc1)c1nc2ccc(F)cc2s1	4%	-29%	18%	-10%	-8
Cc1ccc(CS(=O)Cc2ccc(C(=O)N3CCN(c4ccccn4)CC3)o2)cc1 (stereo not given)	0%	?	3%	21µM*	2
O=C(Nc1ccccc1C(=O)OCC(=O)c1c[nH]c2ccccc12)c1ccco1	?	?	-6%	8.2µM*	-2
Cc1ccc(NC(=O)CSc2cn(CC(=O)N3CCCCCC3)c3ccccc23)cc1	·	?	·	-23%	·
Cc1ccn2c(NC3CCCC3)c(-c3ccncc3)nc2c1	9%	?	6%	?	-11
CCOC(=O)N1CCC(N(C(=O)Nc2ccc(Cl)c(Cl)c2)C(C)CC)CC1 (stereo not given)	?	10µM*	-25%	23µM*	-85*
CC(C)N1CCN(Cc2ccc3c(c2)Cc2ccccc2-3)CC1CCO (stereo not given)	?	23µM*	?	?	-11
O=C(NCCc1c[nH]c2ccccc12)OCCCCOC(=O)NCCc1c[nH]c2ccccc12	?	23µM*	?	18µM*	-51*
COc1cccc(S(=O)(=O)Nc2ccc3c(c2)C(=O)N(C)C[C@H](OC)[C@H](C)CN(Cc2ccccc2F)[C@@H](C)CO3)c1	?	8.2µM*	?	9.2µM*	?
COCCOC(=O)c1[nH]c2c(c1C)C(=O)CC(c1cccs1)C2 (stereo not given)	?	1.3µM*	4.6µM*	1.2µM*	90
SMILES	HT1080NT lethal	DT40 TDP1 no CPT	HT1080 IDH1KD tx	TDP1 cell CPT	IL1B secr inh
CCc1c(C)nc(SCC(=O)c2cccs2)c(C#N)c1C	-6%	?	-25%	?	-99*
CCOC(=O)c1ccc(N2C(=O)c3n[nH]c(C)c3C2c2ccc(OCC)cc2)cc1 (stereo not given)	·	10µM*	·	?	·
CC(=O)OC1CC(n2ccc(NC(=O)c3ccccc3)nc2=O)OC1CO (stereo not given)	-3%	-15%	-5%	-9%	-6
CCC1C(=O)NCCN1Cc1ccc2c(c1)CN(Cc1ccc(OC)c(OC)c1)CCO2 (stereo not given)	·	-25%	·	0%[9.04 µM]	·
COc1ccc(-c2cnnn2-c2ccc([N+](=O)[O-])cc2)cc1	-15%	?	-14%	6%	-11
CCC(Sc1nnc(-c2ccco2)n1C)C(=O)Nc1nnc(C)s1 (stereo not given)	21%	-4%	4%	-5%	5
O=C(Nc1nnc(-c2ccccc2)o1)c1cc(Cl)sc1Cl	14%	9.2µM*	0%	7.3µM*	0
Cc1oc2c(cc(NS(=O)(=O)c3cccs3)c3ccccc32)c1C(=O)OC(C)C	0%	?	-15%	?	20
Cc1ccc(C(=O)CSc2nnc(-c3ccco3)n2C)cc1	4%	16µM*	-1%	?	-14
CCOC(=O)c1oc2ccccc2c1COC(=O)CNC(=O)c1ccc(C)cc1	15%	-16%	7%	-10%	18
CC1(C(=O)O)CCCN(C(=O)c2ccc(F)cc2Cl)C1 (stereo not given)	-1%	0%	9%	5%	11
O=C(O)CNC(=O)c1ccccc1I	·	1%	·	-9%	·
CCOC(=O)[C@H]1[C@H]2COc3ccc(Br)cc3[C@H]2N2C(=O)CN(Cc3ccc(C)cc3)C(=O)[C@@]12C	-1%	?	-9%	?	-59*
COc1ccc(C(N)c2nccc3cc(OC)c(OC)cc23)cc1OC (stereo not given)	0%	?	-16%	?	-83*
COc1ccc2[nH]c(C)c(C(=O)CN3CCc4cc(OC)c(OC)cc4C3)c2c1	-29%	18µM*	?	16µM*	-2
CC(C(=O)Nc1ccc(C#N)cc1)N(C)CC(=O)N(C)c1c(N)n(Cc2ccccc2)c(=O)[nH]c1=O (stereo not given)	3%	-16%	8%	11%	19
CC(C)NC(=O)CN1CCC(c2ccccc2)C(O)C1 (stereo not given)	9%	21%	1%	-3%	11
COc1ccc(/C=N/Nc2cc(C)nc3ccccc23)cc1	18µM*	?	?	?	-107*
CCOc1ccc(S(=O)(=O)N/N=C2/CC(c3ccccc3)Oc3ccccc32)cc1 (stereo not given)	-5%	16µM*	-23%	?	0
O=C(Nc1cnccn1)Nc1ccc(Cl)cc1Cl	28%	?	0%	-19%	-1
COc1cc(Cl)c(C)cc1NC(=O)c1cnn(-c2ccc(C)cc2)c1-n1cccc1	·	-7%	·	2%	·
Cc1ncc2c(c1CNC(=O)c1cncs1)CCN(C(=O)c1cc(F)c(F)cc1F)C2	·	-22%	·	3%[9.04 µM]	·

Screening results as filed in PubChem BioAssay.
